Among the data in the supplement of paper PMC9262897, “Low-cost anti-mycobacterial drug discovery using engineered E. coli” (Nature Communications, 2022) are growth values, retold here.

Where a name gives a salt, the structure may show the parent alone. ± gives the standard deviation of the averaged measurements.

In the assay the test system is E. coli TESEC Mtb DapB. The experiment in a line: growth (OD600 after 10 h); higher = more growth (less inhibition). The note with it: arabinose induction (level): High; compound 0.1 mM; raw OD600 reference: median of DMSO wells […], cell-free background 0.041. As to the method: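 TESEC E. coli strains in which the native enzyme is deleted and replaced by arabinose-inducible Mtb Asd, DapB, CysH or TrpD, each grown in its selective medium. Strains were screened against the Prestwick library at 0.1 mM and 1% DMSO in 384-well format at low and high arabinose induction. Growth is read as OD600 after 10 h in triplicate.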
Compound `CCC(=O)O[C@@](Cc1ccccc1)(c1ccccc1)[C@@H](C)CN(C)C` [Levopropoxyphene napsylate] displayed a growth of 0.175 ± 0.026. `COP(=O)(OC)C(O)C(Cl)(Cl)Cl` (stereo not given) [Trichlorfon] had a growth of 0.208 ± 0.028. Take `CCN[C@@H](C)Cc1cccc(C(F)(F)F)c1` [Dexfenfluramine hydrochloride]: the growth was determined as 0.189 ± 0.0055.

In the case of `CN1C(=O)CCS(=O)(=O)C1c1ccc(Cl)cc1` (stereo not given) [Chlormezanone], the growth was 0.193 ± 0.0088. Compound `O=c1c2ccccc2[se]n1-c1ccccc1` [Ebselen] displayed a growth of 0.22 ± 0.027.

On to `C[C@@H]1CN([C@H]2CC[C@](C#N)(c3ccc(F)cc3)CC2)CC[C@]1(C(=O)O)c1ccccc1` [Levocabastine hydrochloride], for which the growth worked out at 0.192 ± 0.0051. `C[N+]12CCC(CC1)C(OC(=O)C(O)(c1ccccc1)c1ccccc1)C2` (stereo not given) [Clidinium bromide] came in with a growth of 0.169 ± 0.01.

Compound `C[C@]12CCC(=O)C(O)=C1CC[C@@H]1[C@@H]2CC[C@]2(C)C(=O)CC[C@@H]12` [Formestane] displayed a growth of 0.156 ± 0.01. Regarding `NCCCNCCSP(=O)(O)O` [Amifostine], the growth was 0.196 ± 0.0064. The compound `CC(C)(N)Cc1ccccc1` [Phentermine hydrochloride] yielded a growth of 0.206 ± 0.021. Compound `CN[C@@H]1C[C@@H](c2ccc(Cl)c(Cl)c2)c2ccccc21` [Indatraline hydrochloride] returned a growth of 0.052 ± 0.0016.

`C[C@@H]1CC[C@H]2[C@@H](C)C(=O)O[C@@H]3O[C@@]4(C)CC[C@@H]1[C@]32OO4` [Artemisinin] came in with a growth of 0.179 ± 0.012. In turn, `CCCC[N+]1(C)[C@@H]2CC(OC(=O)[C@H](CO)c3ccccc3)C[C@H]1[C@@H]1O[C@@H]12` (stereo not given in full) [Butylscopolammonium (n-) bromide] registered a growth of 0.216 ± 0.011.

Consider `O=P1(NCCCl)OCCCN1CCCl` (stereo not given) [Ifosfamide], for which the growth was 0.204 ± 0.0083. On to `CCN(C(C)=O)c1cccc(-c2ccnc3c(C#N)cnn23)c1` [Zaleplon], for which the growth came to 0.179 ± 0.013. In turn, `C[C@]12CCC(=O)C=C1CC[C@@H]1[C@@H]2C(=O)C[C@]2(C)C(=O)CC[C@@H]12` [Adrenosterone] registered a growth of 0.202 ± 0.007.

`CN1CCN(C(=O)OC2c3nccnc3C(=O)N2c2ccc(Cl)cn2)CC1` (stereo not given) [Zopiclone] returned a growth of 0.194 ± 0.0097.

Regarding `O=C(O)CCCc1ccc(N(CCCl)CCCl)cc1` [Chlorambucil], the growth amounted to 0.209 ± 0.023. In turn, `CCC1(C)CC(=O)NC(=O)C1` [Bemegride] registered a growth of 0.2 ± 0.0046.

Take `CCCCCC[C@H]1C(=O)O[C@H](C)[C@H](NC(=O)c2cccc(NC=O)c2O)C(=O)O[C@@H](C)[C@@H]1OC(=O)CC(C)C` [Antimycin A]: the growth was determined as 0.15 ± 0.018. In the case of `CC(=O)OCC1=C(C(=O)O)N2C(=O)[C@@H](N)[C@H]2SC1` [Cephalosporanic acid, 7-amino], the growth is 0.187 ± 0.014. Then `CC(N)C(O)c1ccccc1` (stereo not given) [Phenylpropanolamine hydrochloride], with 0.189 ± 0.009.

In turn, `C[C@]12Cc3c[nH]nc3C[C@@H]1CC[C@@H]1[C@@H]2CC[C@@]2(C)[C@H]1CC[C@]2(C)O` [Stanozolol] showed a growth of 0.219 ± 0.018.

Compound `NC(=O)CN1CCCC1=O` [Piracetam] came in with a growth of 0.202 ± 0.0067. Compound `O=P1(N(CCCl)CCCl)NCCCO1` (stereo not given) [Cyclophosphamide] registered a growth of 0.205 ± 0.019.
